In PubChem BioAssay (NCATS):
Records with an inconclusive call do not appear. Entries that show only a call come without a potency. Activity calls are given as the source filed them. Calls follow the shape of the dose curve; as a rule, active = well fitted curve in the direction sought with a large enough effect; inconclusive = small, poorly fitted or top-dose-only effect, or another doubt; inactive = no such curve, though single readings can be large; an effect the other way counts as inactive or inconclusive.

Key:
[1] = system: WaGa; assay: qHTS assay to identify novel small-molecules to repurpose for Merkel cell carcinoma treatment (AID 1296009); details: MCC and control cell lines, CellTiter-Glo viability, 72 h; series mostly up to 46 µM; also: nearly all actives have a fitted effect of over 60% in size
How it was run: (§1)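 Cell viability, measured as CellTiter-Glo luminescence, was normalized between DMSO and no-cell wells. The cells had been exposed to 8- or 11-point compound dilutions for 72 hr at 37 degree celsius.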

[2] = system: CAOV3; assay: Primary qHTS to identify gynecologic anti-cancer compounds using libraries of approved drugs and bioactive compounds (AID 1345084); details: Gynecologic cancer cell panel viability, ATPlite luminescence, 48 h; series mostly up to 57.5 µM; also: nearly all actives have a fitted effect of over 55% in size
How it was run: (§2)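 Five-concentration response, 48 h; readout is ATP-driven luciferase luminescence.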

[3] = system: CASKI; assay: as above; details: Gynecologic cancer cell panel viability, ATPlite luminescence, 48 h; series mostly up to 57.5 µM
How it was run: as §2

[4] = system: Es-2; assay: as above; details: Gynecologic cancer cell panel viability, ATPlite luminescence, 48 h; series mostly up to 57.5 µM
How it was run: as §2

[5] = system: HeLa; assay: as above; details: Gynecologic cancer cell panel viability, ATPlite luminescence, 48 h; series mostly up to 57.5 µM
How it was run: as §2

[6] = system: JEG-3; assay: as above; details: Gynecologic cancer cell panel viability, ATPlite luminescence, 48 h; series mostly up to 57.5 µM
How it was run: as §2

[7] = system: UISO; assay: qHTS assay to identify novel small-molecules to repurpose for Merkel cell carcinoma treatment (AID 1296009); details: MCC and control cell lines, CellTiter-Glo viability, 72 h; series mostly up to 46 µM; also: nearly all actives have a fitted effect of over 60% in size
How it was run: as §1

[8] = system: C33A; assay: Primary qHTS to identify gynecologic anti-cancer compounds using libraries of approved drugs and bioactive compounds (AID 1345084); details: Gynecologic cancer cell panel viability, ATPlite luminescence, 48 h; series mostly up to 57.5 µM; also: nearly all actives have a fitted effect of over 55% in size
How it was run: as §2

[9] = system: Hek293T; assay: as above; details: Gynecologic cancer cell panel viability, ATPlite luminescence, 48 h, control line for the selectivity index; series mostly up to 57.5 µM
How it was run: as §2
Potency is read from the fitted curve at half-maximal effect.

With `Clc1ccc(CCC(Cn2ccnc2)Sc2c(Cl)cccc2Cl)cc1` (stereo unspecified) the Potency [1] was “inactive”, the Potency [2] was “inactive” and the Potency [3] was “inactive”. For the same compound, the Potency [4] was “inactive”, the Potency [5] was “inactive” and the Potency [6] was “inactive”.

For `NN=C(N)N`, the Potency [7] was “inactive”, the Potency [1] was “inactive” and the Potency [8] was “inactive”. The Potency [2] was “inactive”, the Potency [3] was “inactive” and the Potency [4] was “inactive”. For the same compound, the Potency [5] was “inactive”, the Potency [9] was “inactive” and the Potency [6] was “inactive”.

In the case of `COC[C@@H](NC(C)=O)C(=O)NCc1ccccc1`, the Potency [7] was “inactive”, the Potency [1] was “inactive” and the Potency [8] was “inactive”. The Potency [2] was “inactive”, the Potency [3] was “inactive” and the Potency [4] was “inactive”. For the same compound, the Potency [5] was “inactive”, the Potency [9] was “inactive” and the Potency [6] was “inactive”.

In the case of `CCOC(=O)C1(c2ccccc2)CCN(CCC(C#N)(c2ccccc2)c2ccccc2)CC1`, the Potency [8] was “inactive”, the Potency [2] was “inactive” and the Potency [3] was “inactive”. The Potency [5] was “inactive”.

In the case of `C[C@]12C/C(=C/O)C(=O)C[C@@H]1CC[C@@H]1[C@@H]2CC[C@@]2(C)[C@H]1CC[C@]2(C)O`, the Potency [8] was “inactive”, the Potency [2] was “inactive” and the Potency [3] was “inactive”. The Potency [4] was “inactive”, the Potency [5] was “inactive” and the Potency [9] was “inactive”. For the same compound, the Potency [6] was “inactive”.

In the case of `CN(C)[C@@H]1C(=O)C(C(N)=O)=C(O)[C@@]2(O)C(=O)C3=C(O)c4c(O)cccc4[C@@](C)(O)[C@H]3C[C@@H]12`, the Potency [7] was “inactive”, the Potency [1] was “inactive” and the Potency [8] was “inactive”. For the same compound, the Potency [2] was “inactive”, the Potency [3] was “inactive” and the Potency [4] was “inactive”. For the same compound, the Potency [5] was “inactive”, the Potency [9] was “inactive” and the Potency [6] was “inactive”.

`CC[C@@H](CO)NC(=O)[C@@H]1C=C2c3cccc4c3c(cn4C)C[C@H]2N(C)C1` was tested, and the Potency [8] was “inactive”, the Potency [2] was “inactive” and the Potency [3] was “inactive”. The Potency [4] was “inactive”, the Potency [5] was “inactive” and the Potency [9] was “inactive”. For the same compound, the Potency [6] was “inactive”.

In the case of `COc1ccc(Cc2nccc3cc(OC)c(OC)cc23)cc1OC`, the Potency [7] was “inactive”, the Potency [1] was “inactive” and the Potency [2] was “inactive”.

With `CO[C@]12CC[C@@]3(C[C@@H]1[C@](C)(O)C(C)(C)C)[C@@H]1Cc4ccc(O)c5c4[C@@]3(CCN1CC1CC1)[C@H]2O5` the Potency [7] was 24.1 µM (active) and the Potency [6] was “inactive”.

`C=C1C[C@@H]2[C@H](CC[C@]3(C)C(=O)CC[C@@H]23)[C@@]2(C)C=CC(=O)C=C12` was tested, and the Potency [7] was “inactive”, the Potency [8] was “inactive” and the Potency [3] was “inactive”. For the same compound, the Potency [5] was “inactive”.

For `COc1ccc2c(c1OC)CN1CCc3cc4c(cc3C1C2)OCO4` (stereo unspecified), the Potency [1] was 16.6 µM (active), the Potency [2] was “inactive” and the Potency [4] was “inactive”. For the same compound, the Potency [5] was “inactive” and the Potency [6] was “inactive”.

With `NP(N)(=O)NC(=O)c1ccc(F)cc1` the Potency [7] was “inactive”, the Potency [1] was “inactive” and the Potency [8] was “inactive”. The Potency [2] was “inactive”, the Potency [3] was “inactive” and the Potency [4] was “inactive”. The Potency [5] was “inactive”, the Potency [9] was “inactive” and the Potency [6] was “inactive”.

With `CC(CCc1ccccc1)NC(C)C(O)c1ccc(O)cc1` (stereo unspecified) the Potency [7] was “inactive”, the Potency [1] was “inactive” and the Potency [8] was “inactive”. For the same compound, the Potency [2] was “inactive”, the Potency [3] was “inactive” and the Potency [4] was “inactive”. For the same compound, the Potency [5] was “inactive”, the Potency [9] was “inactive” and the Potency [6] was “inactive”.

For `c1ccc2c(c1)OCC(C1=NCCN1)O2` (stereo unspecified), the Potency [9] was 28.2 µM (active) and the Potency [6] was “inactive”.

With `Cc1sc2c(c1C)C(c1ccc(Cl)cc1)=N[C@@H](CC(=O)OC(C)(C)C)c1nnc(C)n1-2` the Potency [1] was 2.35 µM (active).
